OPRK1 antag MB – antagonists of human kappa opioid receptor OPRK1, Maybridge library. OPRK1 cells, antagonist mode, fluorescence readout. inhibition, % at 9 µM. hit rate 0.4% among 16,000. Kappa-type opioid receptor (Homo sapiens), P41145; in the data active = inhibition above about 50%
PME-1 Maybridge – inhibitors of human PME-1 in Maybridge library; Protein phosphatase methylesterase 1 (Homo sapiens), Q9Y570; hit rate 0.5% among 16,000; inhibition, % at 9 µM; recombinant PME-1, FP-Rh probe fluorescence polarization; in the data active = inhibition above about 30%
Target sequence (Q9Y570 whole entry, looked up): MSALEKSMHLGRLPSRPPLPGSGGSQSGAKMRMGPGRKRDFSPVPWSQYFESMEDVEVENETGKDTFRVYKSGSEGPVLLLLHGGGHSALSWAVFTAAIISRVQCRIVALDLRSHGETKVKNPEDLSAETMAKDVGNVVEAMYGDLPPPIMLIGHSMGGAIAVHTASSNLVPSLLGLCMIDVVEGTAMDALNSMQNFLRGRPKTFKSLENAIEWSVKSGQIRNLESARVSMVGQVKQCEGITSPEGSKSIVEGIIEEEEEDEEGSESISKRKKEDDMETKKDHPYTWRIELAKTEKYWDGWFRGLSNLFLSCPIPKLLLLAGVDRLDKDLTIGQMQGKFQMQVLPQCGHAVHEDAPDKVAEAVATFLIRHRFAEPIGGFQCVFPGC
NOTCH ag – agonists of NOTCH signaling. NOTCH signaling luciferase reporter cells, luminescence. activation, % at 2.5 µM. hit rate 0.4% among 15,000; in the data active = activation above about 2.2%
TLR4 MyD88 blk – inhibitors of human TLR4-MyD88 binding | Toll-like receptor 4 (Homo sapiens), O00206 | Cell-based TLR4-MyD88 binding inhibition assay | hit rate 0.06% among 16,000 | AID 811, 2007 | inhibition, % at 10 µM; in the data active = inhibition above about 45%
Luminol counter – counter-screen for Nox1 inhibitors: inhibitors of luminol chemiluminescence; HRP/luminol/H2O2 chemiluminescence counterscreen; inhibition, % at 6.7 µM; hit rate 0.4% among 16,000; note: reference of the scale not given here
Nox1 inh – inhibitors of human NADPH oxidase 1 (Nox1). inhibition, % at 6.7 µM. HT29 cells, luminol chemiluminescence ROS. hit rate 0.81% among 16,000
* = called active by the depositor. The list is not random: actives were taken first. Their share in the collection is about 2.6%. Cut-off read from the data, not from the text of the source, unless noted: active = inhibition above about 75%; inactive = the rest.

SMILES	OPRK1 antag MB	PME-1 Maybridge	NOTCH ag	TLR4 MyD88 blk	Luminol counter	Nox1 inh
CNC(=O)Oc1ccc(-c2nc(CSc3ccc(Cl)cc3)cs2)cc1	12	-11	0	4	102*	-27
N#CC(C#N)=Cc1csc([N+](=O)[O-])c1	1	-1	-1	-3	4	-56
O=[N+]([O-])/C=C/c1ccc(OCc2ccccc2)cc1	62*	-7	0	-6	3	-48
c1ccc(-n2cc(-c3nc(N4CC4)nc(N4CC4)n3)c3ccccc32)cc1	-7	-5	-1	-3	-8	7
CC1CN(CCC(=O)Nc2ccc(Cl)cc2C(=O)c2ccccc2)CC(C)O1 (centres undefined)	-2	-3	0	-1	3	-53
O=C1C(Cl)=C(Cl)C(=O)c2ccccc21	26	45*	-1	-7	13	34

Source: PubChem
